High-throughput results (PubChem)
Only some compounds are listed: those with a hit (about 1.4% of all), similar ones and a draw of the others.
BAP1 inh: human BAP1 deubiquitinase inhibition | 72,000 compounds, 0.48% hits | Q92560 | recombinant BAP1, Ub-AMC hydrolysis fluorescence kinetic; hits give low values | AID 436 | calls only at 20 µM;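 active means activity remaining at or below 50% of control, provided the compound also passes the data quality filters; inactive means the rest, including low values that fail the filters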
DUSP1 inh: human dual specificity phosphatase 1 inhibition. P28562. recombinant MKP-1, OMFP hydrolysis fluorescence. inhibition, %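 (compounds tested at a single concentration somewhere between 10 and 100 µM)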. 65,000 compounds, 0.15% hits. AID 374;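 active means inhibition above about 50%, limit read from the data; inconclusive means inhibition over screen mean plus 3 SD, below that limit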
Target sequence (P28562 whole entry, looked up): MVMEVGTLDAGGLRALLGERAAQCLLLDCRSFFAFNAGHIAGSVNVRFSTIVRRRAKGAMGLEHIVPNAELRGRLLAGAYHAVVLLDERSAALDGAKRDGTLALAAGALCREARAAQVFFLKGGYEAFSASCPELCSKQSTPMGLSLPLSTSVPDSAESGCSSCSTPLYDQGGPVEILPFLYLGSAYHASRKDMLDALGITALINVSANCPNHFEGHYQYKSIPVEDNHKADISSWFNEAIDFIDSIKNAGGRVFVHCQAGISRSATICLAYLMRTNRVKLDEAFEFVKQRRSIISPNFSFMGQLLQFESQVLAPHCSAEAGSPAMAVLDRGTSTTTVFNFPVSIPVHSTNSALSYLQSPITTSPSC
Cdc25B inh: inhibitors of human Cdc25B phosphatase | AID 368 | recombinant Cdc25B, OMFP fluorescence Ex485/Em525 | P30305 | inhibition, %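 (compounds tested at 10 µM final in the well)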 | 65,000 compounds, 0.1% hits; in the data active means inhibition above about 50%
PLAP act: activators of human placental alkaline phosphatase | activation fold at 20 µM | 96,000 compounds, 1.2% hits | P05187 | purified PLAP enzyme, luminescent substrate read-out; hits give high values; in the data active means activation fold above about 2
HePTP inhibitor: blocks human HePTP tyrosine phosphatase. P35236. 110,000 compounds, 0.64% hits. recombinant HePTP phosphatase activity, OD absorbance. inhibition, % at 20 µM; in the data active means inhibition above about 50%; inconclusive means no clear call, values can overlap the other calls
Redox H2O2 0p5DTT: counter-screen for Cdc25B probes: redox cycling H2O2 in 0.5 mM DTT | cell-free redox cycling H2O2 generation | shares compounds with Cdc25B inh | 30 compounds, 50% hits | EC50, µM; in the data active means EC50 below about 30 µM
Redox 1 DTT: counter-screen for Cdc25B probes: redox cycling H2O2 in 1 mM DTT | AID 683 | EC50, µM | 30 tested, under 10 active | cell-free redox cycling H2O2 generation | shares compounds with Cdc25B inh; in the data active means EC50 below about 50 µM
Redox cycler: redox cycling H2O2 generation, MKP probe counter-screen | shares compounds with DUSP1 inh | DTT, phenol red/HRP | EC50, µM | 60 tested, under 10 active | AID 672; call rule not given here
BAP1 inh confirm: confirmation of human BAP1 enzyme inhibitors. % of control activity, % at 20 µM. shares compounds with BAP1 inh. purified BAP1, Ub-ethyl ester hydrolysis, HPLC; hits give low values. 310 compounds, 8% hits;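 active means percent of control activity at or below 60%; inconclusive means HPLC trace unusable from injection failure or solvent front hiding peaks; inactive means the rest, plus ubiquitin peak ratio over a set limit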
Numbers stand for hits.

Screening CCn1c(=O)n(CC(=O)N2CCC3(CC2)OCCO3)c(=O)c2ccccc21 returned BAP1 inh inactive, DUSP1 inh inactive, Cdc25B inh 53 and PLAP act inactive.
For CCCCCCn1c(=O)c(C(=O)Nc2c(C)n(C)n(-c3ccccc3)c2=O)c(O)c2ccccc21 the results were BAP1 inh active, DUSP1 inh inactive, Cdc25B inh inactive, HePTP inhibitor inactive and BAP1 inh confirm inactive.
`CC(C)(C)c1ccc(OCCOc2cccc(C=C3C(=O)NC(=S)NC3=O)c2)cc1` gave HePTP inhibitor inactive.
For CCOc1ccc(N2C(=O)/C(=C/c3ccco3)C(=O)NC2=S)cc1 the results were HePTP inhibitor 102.
`CC(C)CCNC(=O)c1c(N)n(CC2CCCO2)c2nc3ccccc3nc12` (configuration not stated) gave PLAP act 2.1 and HePTP inhibitor inactive.
`COC(=O)c1ccc(-c2ccc(C=C3C(=O)NC(=S)NC3=O)o2)cc1` gave HePTP inhibitor inactive.
CCOc1cc(C)cc2oc(=O)c3c(c12)CCC3 was read as HePTP inhibitor 104.
For CC(C)(C)OC(=O)c1c(N)n(Cc2ccco2)c2nc3ccccc3nc12 the results were BAP1 inh inactive, DUSP1 inh inactive, Cdc25B inh inactive and PLAP act 2.1.
For COCCNC(=O)c1c(N)n(Cc2ccco2)c2nc3ccccc3nc12 the results were PLAP act inactive.
For CCN(CC)C(=O)c1ccc(NC(=O)Cn2nc(C)c3ccccc3c2=O)cc1 the results were BAP1 inh inactive, DUSP1 inh inactive, Cdc25B inh 71, PLAP act inactive and HePTP inhibitor inactive.
For CCC(C)NC(=O)c1c(N)n(CC2CCCO2)c2nc3ccccc3nc12 (configuration not stated) the results were DUSP1 inh inactive, Cdc25B inh inactive, PLAP act 2 and HePTP inhibitor inactive.
CCCCCn1c(=O)c(C(=O)NCc2ccncc2)c(O)c2ccccc21 was read as DUSP1 inh inactive, Cdc25B inh inactive, PLAP act inactive and HePTP inhibitor inactive.
`O=C(COc1ccc2ccccc2c1)N1CCN(Cc2ccccc2[N+](=O)[O-])CC1` gave HePTP inhibitor inactive.
CN(CN1C(=O)C(=O)c2cc([N+](=O)[O-])ccc21)[N+](=O)[O-] was read as HePTP inhibitor inactive.
For Cc1cc(OCC(N)=O)c2c3c(c(=O)oc2c1)CCC3 the results were HePTP inhibitor inactive.
`COc1ccc(CN2CCN(Cc3cccc(OC)c3)CC2)cc1` gave HePTP inhibitor inactive.
`COc1ccc(CCNC(=O)c2c(N)n(CCN3CCOCC3)c3nc4ccccc4nc23)cc1` gave BAP1 inh inactive, DUSP1 inh inactive, Cdc25B inh inactive, PLAP act inactive and HePTP inhibitor inactive.
Screening Cn1ncnc2c(=O)n(C)c(=O)nc1-2 returned BAP1 inh inactive, DUSP1 inh 101, Cdc25B inh 102, PLAP act inactive, HePTP inhibitor inconclusive, Redox H2O2 0p5DTT 1.2, Redox 1 DTT 3.2 and Redox cycler 11.
For O=C(N1CCN(c2ccccc2)CC1)C(O)(c1ccccc1)c1ccccc1 the results were HePTP inhibitor inactive.
Screening CN1C(=O)NC(=O)/C(=C/c2ccc(I)o2)C1=O returned HePTP inhibitor inactive.
For CCC(C)NC(=O)c1c(N)n(CCCOC)c2nc3ccccc3nc12 (configuration not stated) the results were BAP1 inh inactive, DUSP1 inh inactive, Cdc25B inh inactive, PLAP act 2 and HePTP inhibitor inactive.
Clc1ccccc1CNCCc1ccc2c(c1)OCO2 was read as HePTP inhibitor inactive.
`COc1cc(CNCCc2ccc(F)cc2)cc(OC)c1OC` gave BAP1 inh inactive.
Cc1ccc(/C=C2/C(=O)NC(=O)N(c3ccc(C(C)C)cc3)C2=O)o1 was read as HePTP inhibitor inactive.
For CCCCCn1c(=O)c(C(=O)Nc2ccncc2)c(O)c2ccccc21 the results were BAP1 inh active, DUSP1 inh inactive, Cdc25B inh inactive, PLAP act inactive and HePTP inhibitor inactive.
For COc1cc(C)c(CNCCc2ccccc2F)cc1C the results were HePTP inhibitor inactive.
`CN1C(=O)NC(=O)/C(=C\c2ccc([N+](=O)[O-])o2)C1=O` gave HePTP inhibitor 97.
`Cn1cccc1/C=C1/C(=O)NC(=S)N(c2ccc(Cl)cc2)C1=O` gave HePTP inhibitor 100.
For Cn1c(O)c(/C=C2/C=CC=N2)c(=O)n(-c2ccccc2)c1=S the results were HePTP inhibitor 101.
Nc1c(C(=O)NCCc2ccccc2)c2nc3ccccc3nc2n1CCN1CCOCC1 was read as BAP1 inh inactive, DUSP1 inh inactive, Cdc25B inh inactive, PLAP act inactive and HePTP inhibitor inactive.
Screening CCN(CC)CCNCC(=O)Nc1ccc(Cl)cc1C(=O)c1ccccc1 returned PLAP act 2.6.
Screening O=c1c2ccccc2nc(/C=C/c2ccc(Cl)cc2)n1-c1cccc(O)c1 returned HePTP inhibitor inactive.
`COc1ccc(CN2CCN(Cc3ccc(SC)cc3)CC2)cc1` gave HePTP inhibitor 72.
`CCCCn1c(N)c(C(=O)NCCN2CCOCC2)c2nc3ccccc3nc21` gave DUSP1 inh inactive, Cdc25B inh inactive, PLAP act 2.3 and HePTP inhibitor inactive.
For CCCCC1C(=O)NC(=S)N(c2ccccc2)C1=O (configuration not stated) the results were HePTP inhibitor inactive.
`Cc1ccccc1C(=O)Nc1cc(Cl)c([N+](=O)[O-])cc1Cl` gave HePTP inhibitor inactive.
Screening O=C1NC(=S)N(c2cccc(Br)c2)C(=O)/C1=C/c1ccco1 returned HePTP inhibitor 102.
For O=C1NC(=S)NC(=O)C1=Cc1ccc(-c2ccc(S(=O)(=O)Nc3nccs3)cc2)o1 the results were HePTP inhibitor 100.
